Most compounds without a hit are left out; they make up all but 4.8% or so of the library.
SUMO Mot1 rescue = blocks SUMOylation pathway, rescuing yeast Mot1-301 growth. S. cerevisiae Mot1-301 growth rescue, ATP luminescence, 38.5C; percent above DMSO median, 100 means doubled. growth rescue, % at 18.8 µM. 320,000 compounds, 1% hits. AID 2716;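 active = every valid replicate shows activation above 250% relative to neutral control wells; inactive = the rest, any valid replicate at or below 250%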;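 also: OY570 slx delta 5 strain wells were the positive control but not used for scaling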
AI-2 QS mod = Vibrio harveyi AI-2 quorum sensing modulation; Vibrio harveyi JMH597 AI-2 luminescence/OD600 ratio, 9 h; stronger effect = lower value; strain lacks LuxN and CqsS sensors; 0 = neutral-control median; activity change, % at 7.5 µM; 300,000 compounds, 0.4% hits; AID 2094; in the data active = activity change below about -75%, passing the limit was not always enough;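 also: luminescence divided by OD600 gain over 9 h not by final OD600 alone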
HIF act = HIF pathway transcriptional activation | AID 1910 | 300,000 compounds, 0.32% hits | activation, % at 7.5 µM (by protocol) | U2OS HRE-luciferase reporter, luminescence; normalized: DMSO 0%, desferrioxamine 100%;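 active = mean activation of at least 10% of the iron chelator positive control signal, with at least half of replicates also reaching 10%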
ALR inh = inhibitors of human sulfhydryl oxidase ALR; P55789; purified ALR, DTT oxidation, H2O2 HRP-luminol luminescence; inhibition, % (no concentration beside the values); 290,000 compounds, 3.8% hits;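 active = mean replicate inhibition above about 79%, with every replicate also reaching it, limit read from the data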
Target sequence (P55789 whole entry, looked up): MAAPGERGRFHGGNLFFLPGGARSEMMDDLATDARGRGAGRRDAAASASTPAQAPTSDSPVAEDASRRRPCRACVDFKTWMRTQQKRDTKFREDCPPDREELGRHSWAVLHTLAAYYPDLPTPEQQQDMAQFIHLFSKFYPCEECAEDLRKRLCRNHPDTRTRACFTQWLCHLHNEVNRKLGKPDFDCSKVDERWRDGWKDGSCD
Mot1 SUMO dose = inhibits SUMO pathway, affecting Mot1-301 yeast growth; AID 493004; S. cerevisiae Mot1-301 galactose growth, ATP luminescence, 24 h; -100 = growth of slx-deleted rescue strain; shares compounds with SUMO Mot1 rescue; 2,300 tested, under 10 active; growth activity, percent, % at 42 µM;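 active = Signal drops as the depositor expects, and the fitted half-maximal dose is no more than ten times the top valid tested dose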;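 also: more negative values mean stronger growth rescue toward the control strain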
The depositor's hits bear a star.

What do the screens show for `CC(C)(C)OC(=O)N1C[C@H](O)C[C@H]1C(=O)OCC(=O)c1ccc([N+](=O)[O-])cc1`?
SUMO Mot1 rescue: 86.0; AI-2 QS mod: 3.7; HIF act: -0.2; ALR inh: 42.2

Results for CCOc1ccc(NC(=O)CC2C(=O)N(c3ccccc3)C(=S)N2Cc2ccccn2)cc1 (configuration not stated) ?
SUMO Mot1 rescue: active; AI-2 QS mod: 2.5; HIF act: -0.2; ALR inh: -1.7; Mot1 SUMO dose: 0.0

How did CN1CCc2nc(SCc3ccc(C(C)(C)C)cc3)c(C#N)cc2C1 do in these assays?
SUMO Mot1 rescue: -1.1; AI-2 QS mod: 1.9; HIF act: -0.1; ALR inh: inconclusive

Results for CCN(CC)c1nc(-c2ccc(C(=O)NN)cc2)nc(-c2ccc(C(=O)NN)cc2)n1 ?
SUMO Mot1 rescue: 1.6; AI-2 QS mod: 31.9; HIF act: 0.7; ALR inh: 2.5

What do the screens show for `CCOc1cc(C(N)=O)cc(Cl)c1OCc1ccccc1`?
SUMO Mot1 rescue: 441.6*; AI-2 QS mod: 16.0; HIF act: -0.9; ALR inh: -0.6; Mot1 SUMO dose: -0.1

Results for CC(C)Oc1ccc(CNC(=O)C2CCCN(S(=O)(=O)N3CCOCC3)C2)cc1 (configuration not stated) ?
SUMO Mot1 rescue: 0.1; AI-2 QS mod: 17.9; HIF act: -0.1; ALR inh: 14.9

What do the screens show for `COc1ccc(-n2c(SCC(=O)NCC3CCCO3)nc3c(c2=O)SCC3)cc1OC` (configuration not stated)?
SUMO Mot1 rescue: 672.0*; AI-2 QS mod: 29.3; HIF act: -0.4; ALR inh: -6.9; Mot1 SUMO dose: -0.4

How did COc1ccc(OC)c(Cc2nnc(CCC(=O)NCc3ccsc3)o2)c1 do in these assays?
SUMO Mot1 rescue: active; AI-2 QS mod: 20.7; HIF act: 1.4; ALR inh: 17.3; Mot1 SUMO dose: 0.1

Results for COc1ccc(S(=O)(=O)Nc2ccc(N3CCOCC3)cc2)cc1 ?
SUMO Mot1 rescue: 76.2; AI-2 QS mod: 26.7; HIF act: -0.4; ALR inh: 55.6

How did CCOC(=O)CNC(=S)N(CCCN1CCN(C)CC1)Cc1cccs1 do in these assays?
SUMO Mot1 rescue: 127.8; AI-2 QS mod: -7.9; HIF act: -22.2; ALR inh: 2.0

Results for C/C(=N\N=C(/N)SC1CC(=O)N(c2cccc(Cl)c2)C1=O)c1cccs1 (configuration not stated) ?
SUMO Mot1 rescue: 374.1*; AI-2 QS mod: -10.6; HIF act: -0.1; ALR inh: 6.3; Mot1 SUMO dose: -1.0

What do the screens show for `CCOC(=O)NN=C1CN(S(=O)(=O)c2ccc(C)cc2)C1`?
SUMO Mot1 rescue: -7.7; AI-2 QS mod: -26.0; HIF act: 0.0; ALR inh: -4.6

What do the screens show for `COc1cc(/C=N/N2CCN(Cc3ccc(Cl)cc3)CC2)ccc1OC(C)=O`?
SUMO Mot1 rescue: 8.2; AI-2 QS mod: 28.0; HIF act: -10.9; ALR inh: 44.4

What do the screens show for `CCCN1CCN(CCCNC(=O)CCn2nc(-c3ccccc3)ccc2=O)CC1`?
SUMO Mot1 rescue: 565.5*; AI-2 QS mod: -12.7; HIF act: 0.3; ALR inh: -2.9; Mot1 SUMO dose: 0.4

What do the screens show for `Cc1c(O)ccc(C(=O)CN2C(=O)c3ccccc3C2=O)c1O`?
SUMO Mot1 rescue: 875.7*; AI-2 QS mod: 9.1; HIF act: -0.8; ALR inh: -3.8; Mot1 SUMO dose: 1.6

Results for COc1cccc(NC(=S)NC(=O)c2cncc(Br)c2)c1 ?
SUMO Mot1 rescue: 982.6*; AI-2 QS mod: -2.8; HIF act: 0.8; ALR inh: 15.6; Mot1 SUMO dose: -0.6

What do the screens show for `CSc1nnc2c3cc(C)ccc3n(Cc3ccccc3)c2n1`?
SUMO Mot1 rescue: 910.4*; AI-2 QS mod: 8.4; HIF act: 0.4; ALR inh: -2.5; Mot1 SUMO dose: 0.2

Results for Cc1cc(CNC(=O)C2CCC(=O)N(Cc3ccccc3F)C2)on1 (configuration not stated) ?
SUMO Mot1 rescue: 654.5*; AI-2 QS mod: 30.0; HIF act: -0.6; ALR inh: 2.7; Mot1 SUMO dose: 0.7

How did CCOc1c(Cl)cc(CNCC(O)c2ccccc2)cc1OC (configuration not stated) do in these assays?
SUMO Mot1 rescue: 613.8*; AI-2 QS mod: 6.4; HIF act: -0.3; ALR inh: -5.3; Mot1 SUMO dose: 0.2

What do the screens show for `CCCCN(C(=O)c1ccccc1OCc1ccc(F)cc1)c1c(N)n(CC(C)C)c(=O)[nH]c1=O`?
SUMO Mot1 rescue: -1.4; AI-2 QS mod: 26.9; HIF act: -0.3; ALR inh: -3.7

How did CCC1OC2(C)OC(=N)C1(C#N)C(C#N)(C#N)C2c1ccccc1 (configuration not stated) do in these assays?
SUMO Mot1 rescue: 156.2; AI-2 QS mod: 24.7; HIF act: 0.5; ALR inh: -19.6

What do the screens show for `O=C(NN1CCOCC1)c1ccccc1`?
SUMO Mot1 rescue: 17.8; AI-2 QS mod: 1.1; HIF act: -0.4; ALR inh: 4.5

What do the screens show for `COc1ccc(CC(=O)OCN2C(=O)c3ccccc3C2=O)cc1OC`?
SUMO Mot1 rescue: inactive; AI-2 QS mod: 22.7; HIF act: -0.5; ALR inh: 5.5

What do the screens show for `Cn1nnnc1SCC(=O)Nc1cc(S(=O)(=O)N2CCCCC2)ccc1Cl`?
SUMO Mot1 rescue: -9.5; ALR inh: -5.9

Results for CCC(=O)Nc1ccc(F)c(Cl)c1 ?
SUMO Mot1 rescue: -0.4; AI-2 QS mod: 3.7; HIF act: -0.2; ALR inh: 0.5

Results for CCOc1ncccc1C(=O)OCC(=O)N(CC)c1ccccc1 ?
SUMO Mot1 rescue: 439.3*; AI-2 QS mod: 8.4; HIF act: -0.5; ALR inh: -2.6; Mot1 SUMO dose: 0.1

Results for CC1=[N+](C)N(c2ccccc2)C(=O)C1N=Cc1c(Cl)cccc1Cl (configuration not stated) ?
SUMO Mot1 rescue: 8.2; AI-2 QS mod: 1.7; HIF act: -0.4; ALR inh: 8.0

How did CC(C)NC(=O)CCCc1cn(C)c2ccccc12 do in these assays?
SUMO Mot1 rescue: 502.7*; AI-2 QS mod: 24.2; HIF act: -0.5; ALR inh: 10.7; Mot1 SUMO dose: 0.8

What do the screens show for `CCN(CC)c1ncnc2ccc(Br)cc12`?
SUMO Mot1 rescue: 410.2*; AI-2 QS mod: -5.1; HIF act: 1.5; Mot1 SUMO dose: -0.5

Results for Cc1ccc(-c2nc3cc(N)ccc3o2)cc1Br ?
SUMO Mot1 rescue: -5.8; AI-2 QS mod: 32.2; HIF act: 1.8; ALR inh: 66.1

Results for CC(=O)/C(N)=N/Nc1cccc(Cl)c1 ?
SUMO Mot1 rescue: 436.7*; AI-2 QS mod: 2.4; HIF act: 0.0; ALR inh: 98.8*; Mot1 SUMO dose: -1.1

How did COCCn1c(-c2ccc(Cl)cc2)cnc1SCC(=O)NCCc1ccc(OC)c(OC)c1 do in these assays?
SUMO Mot1 rescue: 472.8*; AI-2 QS mod: 24.1; HIF act: 0.0; ALR inh: -3.0; Mot1 SUMO dose: 0.1

Screening results: PubChem, Broad Institute
